Where “and” joins values, the source holds several entries; their conditions need not be identical. Identical values can stand only once. Results filed as inconclusive are left out. Calls of active or inactive are those of the source. Unless noted, calls follow the shape of the dose curve; as a rule, active = well fitted curve in the direction sought with a large enough effect in the repeat runs; inconclusive = weak or mixed curves; inactive = no such curve, though single readings can be large; an effect the other way counts as inactive or inconclusive.
How the values were obtained:
[1] = qHTS assay to identify small molecule antagonists of the thyroid receptor (TR) signaling pathway (AID 743065); also: nearly all actives have a fitted effect of over 55% in size; also: potency is read from the fitted curve at half-maximal effect
Outline: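 GH3.TRE-Luc rat pituitary cells (two TREs driving luciferase) were dosed with compound, then stimulated with 1 nM T3 (final) for 23.5 h at 37 C. ONE-Glo luminescence was the read-out, with CellTiter-Fluor fluorescence as the cytotoxicity counter-screen.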

[2] = test system: thyroid hormone receptor (rat, GH3 cells); assay: qHTS assay to identify small molecule agonists of the thyroid receptor (TR) signaling pathway (AID 743066; calls by dose curve)
[3] = molecular target: Aromatase (Homo sapiens) (UniProt P11511); assay: qHTS assay to identify aromatase inhibitors (AID 743083); also: nearly all actives have a fitted effect of over 55% in size; also: potency is read from the fitted curve at half-maximal effect
Aromatase (Homo sapiens), sequence (P11511 whole entry, looked up): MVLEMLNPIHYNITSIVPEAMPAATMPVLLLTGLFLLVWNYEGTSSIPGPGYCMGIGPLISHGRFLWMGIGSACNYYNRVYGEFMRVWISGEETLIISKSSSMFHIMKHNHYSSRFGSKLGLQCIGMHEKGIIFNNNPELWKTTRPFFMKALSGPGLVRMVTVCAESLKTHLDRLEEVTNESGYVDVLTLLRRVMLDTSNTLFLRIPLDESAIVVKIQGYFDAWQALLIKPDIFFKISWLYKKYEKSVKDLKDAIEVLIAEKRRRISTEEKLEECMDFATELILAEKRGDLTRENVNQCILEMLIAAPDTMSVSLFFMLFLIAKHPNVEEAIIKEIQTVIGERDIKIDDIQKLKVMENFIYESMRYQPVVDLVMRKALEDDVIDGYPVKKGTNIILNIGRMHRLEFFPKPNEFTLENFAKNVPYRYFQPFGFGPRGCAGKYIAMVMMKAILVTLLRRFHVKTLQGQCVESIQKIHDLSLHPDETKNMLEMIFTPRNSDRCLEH

[4] = qHTS assay to identify aromatase inhibitors - cell viability counter screen (AID 743084);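 also: cells stimulated with testosterone during compound exposure; nearly all actives have a fitted effect of over 55% in size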; also: potency is read from the fitted curve at half-maximal effect
[5] = molecular target: Aryl hydrocarbon receptor (Homo sapiens) (UniProt P35869); assay: qHTS assay to identify small molecule that activate the aryl hydrocarbon receptor (AhR) signaling pathway (AID 743085); also: nearly all actives have a fitted effect of over 15% in size; also: potency is read from the fitted curve at half-maximal effect;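 as to activation: HG2L7.5c1 human HepG2 liver cells with stably integrated DRE-driven firefly reporter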
Aryl hydrocarbon receptor (Homo sapiens), sequence (P35869 whole entry, looked up): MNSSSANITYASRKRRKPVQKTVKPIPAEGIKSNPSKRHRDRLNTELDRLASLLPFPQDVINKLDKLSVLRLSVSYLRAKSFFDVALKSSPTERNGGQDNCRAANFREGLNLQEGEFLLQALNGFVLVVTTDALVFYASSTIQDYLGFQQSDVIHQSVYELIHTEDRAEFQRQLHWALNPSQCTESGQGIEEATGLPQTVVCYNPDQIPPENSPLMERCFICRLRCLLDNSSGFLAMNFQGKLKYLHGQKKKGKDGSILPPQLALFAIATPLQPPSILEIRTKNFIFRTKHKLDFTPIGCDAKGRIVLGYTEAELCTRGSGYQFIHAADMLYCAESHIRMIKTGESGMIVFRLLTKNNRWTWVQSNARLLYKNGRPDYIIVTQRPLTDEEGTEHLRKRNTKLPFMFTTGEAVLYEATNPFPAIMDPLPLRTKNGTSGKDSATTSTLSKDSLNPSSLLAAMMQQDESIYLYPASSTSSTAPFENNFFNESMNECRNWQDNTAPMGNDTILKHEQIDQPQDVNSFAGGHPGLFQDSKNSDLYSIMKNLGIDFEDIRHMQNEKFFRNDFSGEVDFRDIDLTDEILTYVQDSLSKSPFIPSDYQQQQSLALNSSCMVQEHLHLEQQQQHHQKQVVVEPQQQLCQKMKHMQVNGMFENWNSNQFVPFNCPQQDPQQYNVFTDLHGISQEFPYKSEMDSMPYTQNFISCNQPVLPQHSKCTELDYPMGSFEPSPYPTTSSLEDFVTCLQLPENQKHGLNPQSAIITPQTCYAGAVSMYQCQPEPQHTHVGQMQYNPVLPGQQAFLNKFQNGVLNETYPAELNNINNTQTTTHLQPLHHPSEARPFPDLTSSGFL
Outline: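 Cell line HG2L7.5c1 (human hepatoma, 20× DRE-luc). Plated, 5 h 37C, compound/DMSO added, 24 h 37C. CellTiter-Fluor 30 min 37C → fluorescence; then ONE-Glo 30 min RT → luminescence.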

[6] = qHTS assay to identify small molecule that activate the aryl hydrocarbon receptor (AhR) signaling pathway - cell viability counter screen (AID 743086); also: nearly all actives have a fitted effect of over 45% in size; also: potency is read from the fitted curve at half-maximal effect
Outline: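 HepG2-AhR-luc (HG2L7.5c1) cells, 4000/well, treated 24 h at 37 C with compound; viability measured as CellTiter-Fluor fluorescence after 30 min in the same wells as the luciferase read.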

[7] = molecular target: Peroxisome proliferator-activated receptor gamma (Homo sapiens) (UniProt P37231); assay: qHTS assay to identify small molecule agonists of the peroxisome proliferator-activated receptor gamma (PPARg) signaling pathway (AID 743094; active = well fitted activation curve with a large enough effect in the signal ratio in the repeat runs, not every such curve was filed as active; the % refers to the signal ratio)
Peroxisome proliferator-activated receptor gamma (Homo sapiens), sequence (P37231 whole entry, looked up): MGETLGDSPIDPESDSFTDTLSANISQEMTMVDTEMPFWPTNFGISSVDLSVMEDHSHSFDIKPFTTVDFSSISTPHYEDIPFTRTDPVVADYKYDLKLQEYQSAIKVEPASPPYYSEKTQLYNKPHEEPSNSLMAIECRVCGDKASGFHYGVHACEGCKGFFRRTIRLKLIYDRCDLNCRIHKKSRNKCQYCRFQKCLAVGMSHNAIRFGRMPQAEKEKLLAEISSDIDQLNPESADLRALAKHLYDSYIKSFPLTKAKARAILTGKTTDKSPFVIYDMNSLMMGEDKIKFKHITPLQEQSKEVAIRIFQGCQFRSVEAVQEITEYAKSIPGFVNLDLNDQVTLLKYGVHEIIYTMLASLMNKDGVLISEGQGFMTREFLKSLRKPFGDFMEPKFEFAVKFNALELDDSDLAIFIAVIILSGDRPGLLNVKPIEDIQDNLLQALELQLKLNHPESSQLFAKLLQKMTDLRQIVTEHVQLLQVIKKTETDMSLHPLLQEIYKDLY
Outline: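 Stably transfected HEK293H cells (GeneBLAzer PPARg UAS-bla) were incubated with test substances for 17 h at 37C after a 5 h pre-incubation; beta-lactamase activity was then detected by FRET substrate fluorescence.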

[8] = qHTS assay for small molecule agonists of the antioxidant response element (ARE) signaling pathway - cell viability counter screen (AID 743203; calls by dose curve; also: nearly all actives have a fitted effect of over 55% in size; also: potency is read from the fitted curve at half-maximal effect)
Outline: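 Cells (ARE-bla HepG2, 2,000/well) receive DMSO-dissolved compounds after a 5 hrs rest. Plates incubate 16 hrs at 37C/5% CO2. CellTiter-Glo luminescence is then recorded after 30 min at room temperature.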

[9] = qHTS assay for small molecule agonists of the antioxidant response element (ARE) signaling pathway (AID 743202; active = well fitted activation curve with a large enough effect in the signal ratio in the repeat runs, not every such curve was filed as active; the % refers to the signal ratio; also: potency is read from the fitted curve at half-maximal effect)
Outline: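 Agonist mode reporter screen: HepG2 cells with ARE-controlled beta-lactamase are incubated with test compounds for 16 h at 37 C, and beta-lactamase activity is measured as fluorescence of cleaved B/G FRET substrate.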

[10] = qHTS assay to identify small molecule antagonists of the estrogen receptor alpha (ER-alpha) signaling pathway - cell viability counter screen (AID 743074; calls by dose curve;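 also: HEK293 cells carrying ER-alpha-UAS-bla reporter stimulated with 17beta-estradiol; nearly all actives have a fitted effect of over 45% in size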; also: potency is read from the fitted curve at half-maximal effect)
[11] = molecular target: Estrogen receptor (Homo sapiens) (UniProt P03372); assay: qHTS assay to identify small molecule agonists of the estrogen receptor alpha (ER-alpha) signaling pathway (AID 743075; calls by dose curve;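 also: HEK293 GripTite cells with ER-alpha and UAS-driven beta-lactamase reporter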)
Estrogen receptor (Homo sapiens), sequence (P03372 whole entry, looked up): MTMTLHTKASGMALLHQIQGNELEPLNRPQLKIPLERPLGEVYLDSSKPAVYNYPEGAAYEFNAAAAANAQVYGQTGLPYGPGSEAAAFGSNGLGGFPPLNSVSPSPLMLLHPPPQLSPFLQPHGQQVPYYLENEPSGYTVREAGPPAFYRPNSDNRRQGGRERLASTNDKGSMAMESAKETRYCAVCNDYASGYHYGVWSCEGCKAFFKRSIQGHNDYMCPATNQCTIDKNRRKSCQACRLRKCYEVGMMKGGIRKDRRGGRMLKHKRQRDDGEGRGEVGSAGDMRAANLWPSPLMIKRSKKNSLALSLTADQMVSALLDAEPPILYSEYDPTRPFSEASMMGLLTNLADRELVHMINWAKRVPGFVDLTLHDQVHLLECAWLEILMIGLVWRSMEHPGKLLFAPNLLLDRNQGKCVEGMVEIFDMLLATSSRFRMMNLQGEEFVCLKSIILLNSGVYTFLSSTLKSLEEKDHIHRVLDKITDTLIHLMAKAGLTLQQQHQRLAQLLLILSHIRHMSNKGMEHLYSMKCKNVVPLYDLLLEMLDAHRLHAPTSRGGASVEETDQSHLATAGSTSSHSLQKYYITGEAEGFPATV

[12] = molecular target: Estrogen receptor (Homo sapiens) (UniProt P03372); assay: qHTS assay to identify small molecule agonists of the estrogen receptor alpha (ER-alpha) signaling pathway using the BG1 cell line (AID 743079); conditions: BG1Luc4E2 cells, ERE-luciferase agonist, 22 h; activation: at 70.3 µM (top of the series); also: nearly all actives have a fitted effect of over 20% in size
[13] = qHTS assay to identify small molecule antagonists of the estrogen receptor alpha (ER-alpha) signaling pathway using the BG1 cell line (AID 743080; calls by dose curve; also: nearly all actives have a fitted effect of over 25% in size; also: potency is read from the fitted curve at half-maximal effect)
Outline: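 Antagonist mode: compounds in DMSO were pinned onto BG1-Luc-4E2 cells alongside 17beta-estradiol agonist, incubated 21.5 h, and ERE-driven luciferase measured with ONE-Glo. Cytotoxicity was multiplexed using CellTiter-Fluor fluorescence.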

[14] = qHTS assay to identify small molecule antagonists of the estrogen receptor alpha (ER-alpha) signaling pathway using the BG1 cell line - cell viability counter screen (AID 743081);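 also: compound given together with 17beta-estradiol as the ER stimulus; nearly all actives have a fitted effect of over 45% in size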; also: potency is read from the fitted curve at half-maximal effect
[15] = qHTS assay to identify small molecule antagonists of the peroxisome proliferator-activated receptor gamma (PPARg) signaling pathway - cell viability counter screen (AID 743194); also: nearly all actives have a fitted effect of over 55% in size; also: potency is read from the fitted curve at half-maximal effect
Outline: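 Cytotoxicity counter screen in PPARg-bla HEK293H cells, same wells as reporter assay. Compounds plus 50 nM rosiglitazone (final) for 17 h at 37 C, then viability read by CellTiter-Glo luminescence.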

[16] = qHTS assay for small molecule activators of the heat shock response signaling pathway - cell viability counter screen (AID 743209); also: nearly all actives have a fitted effect of over 50% in size
Outline: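 Quantitative HTS format, Tox21 10K library. HeLa cells carrying an HSE-driven beta-lactamase reporter were treated 5 h at 37 C, then assessed for viability by CellTiter-Glo luminescence.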

[17] = qHTS assay for small molecule activators of the heat shock response signaling pathway (AID 743210; active = well fitted activation curve with a large enough effect in the signal ratio in the repeat runs, with a control signal flat, not every such curve was filed as active; the % refers to the signal ratio;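 also: HeLa cells with beta-lactamase reporter driven by heat shock elements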)
Outline: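 Quantitative high-throughput format using an engineered HeLa line in which heat shock response elements drive beta-lactamase; after 5 h with compound, cells received a B/G FRET substrate and fluorescence was read.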

[18] = molecular target: Peroxisome proliferator-activated receptor gamma (Homo sapiens) (UniProt P37231); assay: qHTS assay to identify small molecule antagonists of the peroxisome proliferator-activated receptor gamma (PPARg) signaling pathway (AID 743191; calls by dose curve; also: nearly all actives have a fitted effect of over 30% in size; also: potency is read from the fitted curve at half-maximal effect)
Outline: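 GeneBLAzer PPARg UAS-bla HEK293H cells, 5 h post-plating, exposed to compounds 17 h at 37C. LiveBLAzer B/G FRET substrate added for 1 h at room temperature; beta-lactamase reporter read by fluorescence intensity.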

[19] = molecular target: Estrogen receptor (Homo sapiens) (UniProt P03372); assay: qHTS assay to identify small molecule antagonists of the estrogen receptor alpha (ER-alpha) signaling pathway (AID 743069; active = well fitted curve in the direction sought with a large enough effect in the signal ratio in the repeat runs, not every such curve was filed as active; the % refers to the signal ratio)
Outline: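 Reporter cells (ER-alpha-bla, HEK293 background) are conditioned overnight in stripped-serum medium (2% charcoal-stripped FBS). Compound and 17beta-estradiol exposure runs 18 hr at 37C, 5% CO2.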

Measured: Potency

CN1C(=O)c2ccccc2C1=O
inactive: [1] | [2] | [3] | [4] | [5] | [6] | [7] | [8]

Nc1nc2ccc([N+](=O)[O-])cc2s1
inactive: [2] | [3] | [7] | [8]
active: [1] 48.6 µM | [5] 32.5 µM | [9] 9.69 µM

Cc1cc(C)cc(N)c1
not listed: [7] | [18] | [19]
inactive: all other assays above

CC1(C)[C@H](C(=O)O)N2C(=O)C[C@H]2S1(=O)=O
not listed: [5] | [7] | [9] | [18] | [19]
inactive: all other assays above

c1ccc2c(c1)CCc1ccccc1N2
not listed: [4] | [5] | [10] | [11] | [12] | [13] | [18] | [19]
inactive: all other assays above

O=C(Cn1ccnc1[N+](=O)[O-])NCCO
not listed: [10] | [18] | [19]
inactive: all other assays above

CC(=O)NC1(c2cccc(F)c2)CCN(CC[C@@]2(c3ccc(Cl)c(Cl)c3)CN(c3ccccc3)C(=O)CO2)CC1
active: [1] 10.9 µM | [10] 39 µM | [13] 54.6 µM | [4] 48.7 µM | [6] 43.4 µM | [18] 43.8 µM | [15] 34.8 µM | [8] 19.4 µM
inactive: [11] | [16] | [17]

O=C(CCCN1CC=C(n2c(=O)[nH]c3ccccc32)CC1)c1ccc(F)cc1
not listed: [1] | [9] | [18]
inactive: all other assays above

N#CCCN(CCO)CCO
not listed: [7] | [9] | [18] | [19]
inactive: all other assays above

CC(CCC(=O)O)C(=O)O (stereo unspecified)
not listed: [5] | [9] | [11] | [12] | [13] | [18] | [19]
inactive: all other assays above

Cc1cccc(N(C)C(=S)Oc2ccc3c(c2)CCC3)c1
not listed: [6] | [9] | [13] | [14] | [18] | [19]
inactive: all other assays above

CC(C)=CC(=O)C=C(C)C
not listed: [9] | [18] | [19]
inactive: all other assays above

Cc1ccc(C(C)(C)O)cc1
not listed: [5] | [19]
inactive: all other assays above

NC(=O)c1ccncc1
not listed: [9] | [11] | [12] | [13] | [19]
inactive: all other assays above

C[C@@H]1CC(=O)NN=C1c1ccc(NN=C(C#N)C#N)cc1
inactive: [10] | [11] | [13] | [15] | [8] | [16]
active: [1] 13.3 µM | [14] 23.7 µM | [3] 29.8 µM | [4] 26.6 µM | [6] 26.6 µM

Clc1ccc(Nc2nnc(Cc3ccncc3)c3ccccc23)cc1
active: [1] 13.3 µM | [13] 21.1 µM and 26.6 µM | [3] 5.31 µM and 13.3 µM | [5] 1.5 µM and 841 nM | [9] 21.1 µM
not listed: [6] | [8] | [15] | [18] | [19]
inactive: all other assays above

Source: PubChem BioAssay (Tox21)
